Pf apPOL inh: Pf-apPOL DNA polymerase inhibition; AID 1794808; Recombinant Pf-apPOL, molecular beacon fluorescence, 1.5 h; inhibition, % at 10 µM; hit rate 0.25% among 210,000
mHTT CaM bind: disrupts binding of mutant huntingtin to calmodulin; AID 1671202; P42858; AlphaScreen His-mHTT/GST-CaM binding, luminescence; hit rate 3.6% among 190,000; inhibition, % at 15 µM;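 also: 0% = both proteins with DMSO and 100% = one protein alone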
* hit, by the source's call. Sampled rows, rich in hits. Any-hit rate of the full collection: about 3.5%. Rule as the data show it: active = inhibition above about 50%; inactive = the rest.

COc1ccc(Cl)cc1CN1CCN(c2ccc(N3C(=O)COCC3=O)cc2[N+](=O)[O-])CC1 was read as Pf apPOL inh -8 and mHTT CaM bind 79*.
`COc1cc(/C=c2\sc3nc(-c4ccccc4)nn3c2=O)cc(OC)c1OC` gave Pf apPOL inh -2 and mHTT CaM bind -3.
`N#C/C(=C\c1cc([N+](=O)[O-])ccc1Cl)C(=O)NCCc1c[nH]c2ccccc12` gave Pf apPOL inh -4 and mHTT CaM bind 96*.
For O=C1CCCC2=C1C(c1ccc3c(c1)OCO3)n1nc(-c3cccc(Cl)c3)nc1N2 (stereo not given) the results were Pf apPOL inh -2 and mHTT CaM bind 19.
For CCCCNC(=O)CCC1CCN(c2cc(NCCC)ncn2)CC1 the results were Pf apPOL inh -1 and mHTT CaM bind -2.
COc1ccc(Cl)cc1N(CC(=O)Nc1ccc(Cl)cc1)S(C)(=O)=O was read as Pf apPOL inh -6 and mHTT CaM bind 24.
`COc1ccc(Br)cc1C=C1Oc2c(ccc3c2CN(Cc2ccccn2)CO3)C1=O` gave Pf apPOL inh -197 and mHTT CaM bind 100*.
CN(Cc1ccccc1)C(=O)C1CC(=O)N(CCc2c[nH]c3ccc(Cl)cc23)C1 (stereo not given) was read as Pf apPOL inh 5 and mHTT CaM bind 62*.
`CNC(=O)CSc1nnc(N2CCN(C(=O)c3cc(-c4ccccc4)on3)CC2)s1` gave Pf apPOL inh -7 and mHTT CaM bind -10.
For Cc1ccc(-c2csc(Nc3ccc(C(=O)O)cc3)n2)cc1C the results were Pf apPOL inh -5 and mHTT CaM bind 18.
`Cc1nc(C2CN(C)CC23CCN(S(=O)(=O)c2cccnc2)CC3)n[nH]1` (stereo not given) gave Pf apPOL inh -5 and mHTT CaM bind 1.
For COc1ccc(CN2C(=O)CN(C3CCCCC3)C(=O)C2c2cccs2)cc1 (stereo not given) the results were Pf apPOL inh -8 and mHTT CaM bind -3.
CC(C)CC1C(=O)N(Cc2cn(Cc3ccco3)nn2)CCS(=O)(=O)N1Cc1ccc(-c2ccc(F)nc2)cc1 (stereo not given) was read as Pf apPOL inh -6 and mHTT CaM bind 60*.
For CS(=O)(=O)c1ccc2nc(NC(=O)CN3C(=O)CCC3=O)sc2c1 the results were Pf apPOL inh -1 and mHTT CaM bind -2.
`CC1CCCN(CN2C(=O)C3(OCC(C)(c4ccccc4)CO3)c3ccccc32)C1` (stereo not given) gave Pf apPOL inh 4 and mHTT CaM bind 5.
Screening Cn1c(Cl)cnc1C1CC(c2cc(Cl)ccc2O)=NN1 (stereo not given) returned Pf apPOL inh 3 and mHTT CaM bind 67*.
Screening N#C/C(=C\c1ccc(I)o1)c1nc2ccccc2[nH]1 returned Pf apPOL inh 2 and mHTT CaM bind -3.
For Cc1[nH]c(C(=O)N2CCC(CC(=O)NCCN3CCCCCC3)CC2)c(C)c1C the results were Pf apPOL inh 3 and mHTT CaM bind 21.
CC1CCC2(CC1)OCC(C(=O)NCc1ccncc1)N2C(=O)c1ccccc1 (stereo not given) was read as Pf apPOL inh -5 and mHTT CaM bind 10.
`Cc1ccc(Nc2nccc(C3CCCN(C(=O)C4CCC4)C3)n2)cc1` (stereo not given) gave Pf apPOL inh -4 and mHTT CaM bind 47.
Screening COc1ccc(Nc2n[nH]nc2C(=O)Nc2cccc(SC)c2)cc1 returned Pf apPOL inh 2 and mHTT CaM bind 50*.
Cc1ccc(S(=O)(=O)N2CCC(=O)N([C@H](COCc3cccc(Cl)c3)C(C)C)CC2)cc1 was read as Pf apPOL inh -3 and mHTT CaM bind -3.
For O=C(NCc1ccc(F)cc1)c1ccc(-c2cccs2)nc1 the results were Pf apPOL inh -6 and mHTT CaM bind -10.
`CCCn1ncc(N2CCC(C(=O)NCCN3CCCCCC3)CC2)cc1=O` gave Pf apPOL inh -4 and mHTT CaM bind 17.
For Cc1nc2c(C)cccn2c(=O)c1NC(=O)CC(c1ccccc1)c1ccccc1 the results were Pf apPOL inh -6 and mHTT CaM bind -3.
For CCOc1ccc(Nc2c([N+](=O)[O-])cc([N+](=O)[O-])c3cccnc23)cc1 the results were Pf apPOL inh -6 and mHTT CaM bind 29.
Screening Cc1ccc(NC(=O)c2cc(S(=O)(=O)NC3CCCCC3)ccc2F)cc1Cl returned Pf apPOL inh -8 and mHTT CaM bind 5.
`COc1ccc(-c2csc(Nc3ccc(C)c(C)c3)n2)cc1F` gave Pf apPOL inh -5 and mHTT CaM bind 52*.
`Cn1ccc2c(cc(C(=O)NC3CCN(Cc4ccccc4)CC3)n2C)c1=O` gave Pf apPOL inh 0 and mHTT CaM bind 7.
Screening CCCCOc1ccc(/C=C2\N=C(c3cc(OC)c(OC)c(OC)c3)OC2=O)cc1 returned Pf apPOL inh -12 and mHTT CaM bind 1.

Screening results as filed in PubChem.
